KCNQ2 block – rat KCNQ2 potassium channel inhibitors, primary screen, cell-based, CHO-K1, FluxOR thallium flux, B-score | Potassium voltage-gated channel subfamily KQT member 2 (Rattus norvegicus), O88943 | 20 min; active compounds read low | B-score at 10 µM | 310,000 compounds, 1.1% hits;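 active = fluorescence ratio B-score at most minus 3 library SDs, with starting brightness B-score within 2 library SDs, cut at about -5.5 in these data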
KCNQ2 enhance – potentiators of rat KCNQ2 potassium channel; 310,000 compounds, 0.54% hits; Potassium voltage-gated channel subfamily KQT member 2 (Rattus norvegicus), O88943; B-score at 10 µM; CHO-K1 KCNQ2, FluxOR thallium flux fluorescence; active compounds read high;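 active = fluorescence ratio B-score at least 3 SD of library B-scores, with initial fluorescence B-score within 3 of them, cut at about 5.3 in these data; same plate scores as AID 2156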;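 also: B-score of peak minus minimum over baseline fluorescence ratio after K+ and Tl+ stimulus; positive B-score means potentiation of KCNQ2 with more thallium influx and brighter signal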
KCNQ2 inh conf – rat KCNQ2 potassium channel inhibitors, confirmation, cell-based, thallium flux | activity change, negative = inhibition, % at 10 µM | KCNQ2-expressing cells, inhibition; active compounds read low | 1,000 compounds, 57% hits | shares compounds with KCNQ2 block;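 also: 0% = vehicle wells and values are ratio percent relative to vehicle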
KCNQ1 spec – human KCNQ1 channel inhibition, counter-screen for KCNQ2 inhibitor project, cell-based, FluxOR thallium flux; shares compounds with KCNQ2 block; KCNQ1-expressing cells, FluxOR thallium flux fluorescence; active compounds read low; activity change, negative = inhibition, % at 10 µM; 1,000 compounds, 15% hits; AID 493026, 2011;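 active = activity change at least 3 SD of negative controls below their mean in both duplicate wells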;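 also: CHO cells stably transfected with KCNQ1 and depolarized by potassium stimulus; peak minus minimum fluorescence over baseline after thallium addition; 0% = vehicle negative control and -100% = blank without thallium stimulus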
CHO Tl ctr – thallium flux change in parental CHO cells, counter-screen for KCNQ2 inhibitor project | shares compounds with KCNQ2 block | active compounds read low | activity change, % at 10 µM | 1,000 compounds, 14% hits;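 also: 0% = vehicle negative controls with stimulus buffer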
KCNQ2 patch conf – rat KCNQ2 channel inhibitors, confirmation, cell-based, automated patch clamp, single concentration; shares compounds with KCNQ2 block; KCNQ2-expressing cells, automated patch clamp current; calls only at 10 µM; 550 compounds, 49% hits; AID 588531, 2011
Kir21 conf inh – mouse Kir2.1 channel blockers, retest, confirmation, cell-based, FluxOR thallium flux, duplicate. shares compounds with KCNQ2 enhance. Kir2.1-expressing cells, FluxOR thallium flux fluorescence; active compounds read low. Tl flux remaining, % of negative control (active compounds read low), % at 10 µM. 2,300 compounds, 41% hits;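 active = Primary-screen hit whose thallium flux fell at least 3 control SD below untreated wells in both duplicates, with normal baseline fluorescence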;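 also: 0% = blank wells without stimulus and 100% = stimulated no-compound controls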
Target sequence (P35561 whole entry, looked up): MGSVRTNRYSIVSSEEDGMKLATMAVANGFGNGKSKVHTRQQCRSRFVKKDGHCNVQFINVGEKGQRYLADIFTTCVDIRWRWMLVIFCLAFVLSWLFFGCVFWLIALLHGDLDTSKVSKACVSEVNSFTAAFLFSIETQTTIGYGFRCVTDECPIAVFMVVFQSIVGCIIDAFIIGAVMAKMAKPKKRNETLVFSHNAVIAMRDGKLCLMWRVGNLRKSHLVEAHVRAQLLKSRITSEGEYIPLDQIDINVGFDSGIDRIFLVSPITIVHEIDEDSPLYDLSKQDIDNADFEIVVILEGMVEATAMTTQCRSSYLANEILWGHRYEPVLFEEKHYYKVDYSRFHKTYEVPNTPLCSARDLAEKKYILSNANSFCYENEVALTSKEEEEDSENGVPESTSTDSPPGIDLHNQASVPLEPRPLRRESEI
HEK293 ctr – counter-screen for Kir2.1 inhibitors: effect in parental HEK293 cells; FluxOR signal as % of negative control (100 = no effect), % at 10 µM; AID 2105; shares compounds with KCNQ2 enhance; FluxOR thallium flux fluorescence; 0% = unstimulated blank wells; 2,300 compounds, 19% hits;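 active = dye signal at least 3 control SD above or below untreated wells in both duplicates, raw fluorescence within 3, either direction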;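 also: percent is based on the flux ratio of peak minus minimum fluorescence over baseline F0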
* = called active by the depositor; i = inactive; . = not tested or not shown; + = active, no number; ! = not active in a repeat. In the library only some 1.6% were active in any assay of this set; here they are far more common. Unless noted, no rule for the calls is given here.

SMILES | KCNQ2 block | KCNQ2 enhance | KCNQ2 inh conf | KCNQ1 spec | CHO Tl ctr | Kir21 conf inh | HEK293 ctr | others
c1ccc(-c2cc3c(N4CCN(c5ncccn5)CC4)ncnc3s2)cc1 | i | . | . | . | . | . | .
CCN(CC)CCn1c(NCc2ccco2)nc2ccccc21 | i | 0.5 | . | . | . | . | .
COC(=O)c1cc(=O)n(Cc2ccc3c(c2)OCO3)c(=Nc2ccc(F)cc2)s1 | i | . | . | . | . | . | .
COc1ccc(F)cc1S(=O)(=O)N1CCN(c2ccccn2)CC1 | i | . | . | . | . | . | .
O=C(Nc1cccc(N2C(=O)C3CCCCC3C2=O)c1)c1ccccc1 (configuration not stated) | i | 2.1 | . | . | . | . | .
CCN1/C(=C/c2sc(-c3ccccc3C)c[n+]2C)Sc2ccccc21 | -7* | -7 | i | i | i | 24%* | i
CN1CCN(C2=Cc3ccc(Cl)cc3Sc3ccc(F)cc32)CC1 | i | . | . | . | . | . | .
O=[N+]([O-])c1cccc2nc(-c3ccccc3)c(-c3ccccc3)nc12 | -7.6* | -7.6 | -28%* | i | i | . | . | KCNQ2 patch conf=i
CCNC(=O)/C(=C\c1ccc2c(c1)OCO2)NC(=O)c1ccc(Br)cc1 | i | . | . | . | . | . | .
CCOC(=O)N1CCN(C(=O)CC(C)S(=O)(=O)c2cc3c(cc2C)NC(=O)CO3)CC1 (configuration not stated) | i | . | . | . | . | . | .
CCCC[C@@H]1CNCCN1CC1(c2ccccc2)CC1 | i | 0.05 | . | . | . | . | .
O=C(NCC1CCCO1)C1CCCN(S(=O)(=O)c2cc(Cl)ccc2Cl)C1 (configuration not stated) | i | . | . | . | . | . | .
Cc1c(Cl)cccc1NC(=O)CSC(N)=O | i | 4.6 | . | . | . | . | .
COc1ccc(/C=N/Nc2cc(C)nc3ccc(OC)cc23)c(OC)c1 | -9* | -9 | -41%* | -32%* | -24%* | . | . | KCNQ2 patch conf=i
CC[C@@H](C)[C@H](CNC)NC[C@@H](Cc1cccc2ccccc12)NCCc1cccc(C(F)(F)F)c1 | -8.5* | -8.5 | -29%* | i | i | 22%* | i | KCNQ2 patch conf=i
Cc1ccc(OCc2cc(C(=O)N(C)CCc3nc4ccccc4[nH]3)no2)cc1C | i | . | . | . | . | . | .
N=c1c2c(-c3ccccc3)c(-c3ccccc3)n(Cc3ccco3)c2ncn1CCO | -7* | -7 | i | i | i | 37%* | i
Cn1c(C(=O)N2CCc3ccccc3C2)cc2oc3ccccc3c21 | -11* | -11 | -16%* | i | i | . | . | KCNQ2 patch conf=+
CCN(Cc1ccccc1)C(=O)COC(=O)c1cc(=O)[nH]c2ccccc12 | i | 0.33 | . | . | . | . | .
Cc1ccc(C(=O)N/C(=C\c2ccc(-c3ccc(Br)cc3)o2)C(=O)NCCCN(C)C)cc1 | -8.2* | -8.2 | -31%* | i | i | i | i | KCNQ2 patch conf=i
c1ccc(C(c2nnnn2C2CCCC2)N2CCN(c3nc4ccccc4s3)CC2)cc1 (configuration not stated) | i | . | . | . | . | . | .
CCCN(CCC)S(=O)(=O)c1ccc(Cl)c([N+](=O)[O-])c1 | i | . | . | . | . | . | .
NC1=NC2CS(=O)(=O)CC2S1 (configuration not stated) | i | 1.2 | . | . | . | . | .
O=C(O)CSc1c2c(nc3cc(C(=O)Nc4cccc(C(F)(F)F)c4)ccc13)CCC2 | i | 2.6 | . | . | . | . | .
CN1\C(=C/C=C/C=C/C=[N+](C)C)C(C)(C)c2ccccc21 | -9.7* | -9.7 | -48%* | -36%* | -36%* | 12%* | i | KCNQ2 patch conf=+
SMILES | KCNQ2 block | KCNQ2 enhance | KCNQ2 inh conf | KCNQ1 spec | CHO Tl ctr | Kir21 conf inh | HEK293 ctr | others
CC(C)CNC(=S)N1CCC(C(=O)c2ccc3c(c2)OCCO3)CC1 | i | 0.96 | . | . | . | . | .
COc1cc(CNCCc2ccccc2)cc(Cl)c1OCc1ccccc1 | -7.2* | -7.2 | i | i | i | 31%* | i
CNC[C@H](Cc1ccccc1)NC[C@@H](Cc1cccc2ccccc12)NCCc1ccc(C)cc1 | -8.4* | -8.4 | i | i | i | 14%* | i
O=C(N=Nc1c(O)[nH]c2ccc(F)cc12)C1COc2ccccc2O1 (configuration not stated) | i | . | . | . | . | . | .
CCc1ccc(C(O)(CNCc2ccccc2)c2ccccc2)cc1 (configuration not stated) | -6.9* | -6.9 | -32%* | -36%* | -28%* | 69%* | i | KCNQ2 patch conf=i
c1ccc(Cc2nc3ccccc3n2Cc2ccccc2)cc1 | -8.1* | -8.1 | -46%* | -44%* | -36%* | 64%* | 77%* | KCNQ2 patch conf=i
NC1=NC[C@H](Cc2ccc(O)cc2)N1CCCCC1CCCCC1 | i | 0.01 | . | . | . | . | .
CCOc1cc(/C=N/N=C(N)N)ccc1OCc1ccc(Cl)cc1 | -10* | -10 | i | i | i | 62%* | i
Cc1ccc(C)c(N(C(=O)c2csnn2)C(C(=O)NC2CCCCC2)c2cccnc2)c1 (configuration not stated) | i | 0.5 | . | . | . | . | .
O=S(=O)(NCCN1CCOCC1)c1ccc(-c2ccc(S(=O)(=O)NCCN3CCOCC3)cc2)cc1 | i | . | . | . | . | . | .
Cc1cc(S(=O)(=O)N2CCCC2)ccc1OCC(=O)Nc1ccccc1 | i | . | . | . | . | . | .
Cc1ccc([N+](=O)[O-])c(NC2OC(CO)C(O)C2O)c1 (configuration not stated) | i | 2.4 | . | . | . | . | .
CN(C(=O)Nc1ccc(C(C)(C)C)cc1)C1CCCCC1 | i | . | . | . | . | . | .
CCN(C(=O)COC(=O)/C=C/c1c(C)nn(-c2ccccc2)c1C)C1CCS(=O)(=O)C1 (configuration not stated) | i | 0.08 | . | . | . | . | .
Cc1ccc(/C(N)=N/OC(=O)Cc2ccccc2)cc1 | i | . | . | . | . | . | .
O=C(c1ccco1)N1CCN(C2CC(=O)N(c3ccc(F)c(Cl)c3)C2=O)CC1 (configuration not stated) | i | . | . | . | . | . | .
Cc1cc(C)c(OCC(=O)N2CC=C(c3ccccc3)CC2)c(C)c1 | -6.9* | -6.9 | -29%* | i | i | . | . | KCNQ2 patch conf=i
Cc1cccc(C(=O)N/N=C/c2cc(Br)c(Br)o2)c1 | i | 0.02 | . | . | . | . | .
COc1ccc(Cl)cc1C(=O)Nc1ccccc1N1CCCCC1 | -7.5* | -7.5 | -32%* | i | i | . | . | KCNQ2 patch conf=i
CC1CC(C)CN(C(=O)CNC(=O)c2ccc3ccccc3c2)C1 (configuration not stated) | i | . | . | . | . | . | .
Cc1ccccc1OCc1n(CC(=O)OC2CC(C)CCC2C(C)C)c2ccccc2[n+]1C (configuration not stated) | -11* | -11 | -40%*! | i | i | 14%* | i | KCNQ2 patch conf=+
